According to PubChem BioAssay (Tox21):
Results filed as inconclusive are left out. Values without a mark were called inactive. Active and inactive are the calls of the source. Calls come from the whole dose curve; as a rule, active = well fitted cell-killing curve with a large enough effect in the repeat runs; inconclusive = weak or mixed curves; inactive = flat fitted curve, though single readings scatter.
% is set by controls: 0 for no effect and ±100 for the full control effect; potency is the fitted concentration of half-maximal effect.

Experiment: qHTS assay to identify small molecule antagonists of the estrogen receptor beta (ER-beta) signaling pathway - cell viability counter screen (AID 1259382); note: nearly all actives have a fitted effect of over 55% in size
Settings: ER-beta-UAS-bla HEK293T viability, CellTiter-Glo luminescence, 16 h; series mostly up to 92.4 µM; activity change, negative = cytotoxicity: at the top concentration
Description: U.S. Tox21 Program National Center for Advancing Translational Sciences [NCATS] NIH Chemical Genomics Center [NCGC] U.S. Environmental Protection Agency [EPA] National Institutes of Environmental Health Sciences [NIEHS] National Toxicology Program [NTP] U.S. Food and Drug Administration [FDA] Tox21 Assay Overview: Estrogen receptor (ER), a nuclear hormone receptor, plays an important role in development, metabolic homeostasis and reproduction. Two subtypes of ER, ER-alpha and ER-beta, have similar expression patterns with some uniqueness in both types. Endocrine disrupting chemicals (EDCs) and their interactions with steroid hormone receptors like ER causes disruption of normal endocrine function. To identify the compounds that inhibit ER signaling, an ER-beta-UAS-bla GripTite cell line (Life Technologies, Madison, WI, USA) containing a beta-lactamase reporter gene under the control of an UAS response element was used to screen Tox21 10K compound library. The cytotoxicity of the Tox21 compound library against the ER-beta-bla cell line was tested in parallel by measuring the cell viability using CellTiter-Glo assay in the same wells.
Tox21 Assay Protocol Summary: ER-beta-UAS-bla HEK293T cells were dispensed at 2,000 cells/4 uL of assay medium containing 2% charcoal stripped FBS per well into black wall/clear-bottom 1536-well plates using a Multidrop Combi (ThermoFisher Scientific, Waltham, MA) dispenser. After the assay plates were incubated at a 37C and 5% CO2 for 6 hr, 23 nL of compounds dissolved in DMSO, positive controls or DMSO only was transferred to the assay plate by a Pintool station (Kalypsys, San Diego, CA), followed by addition of 1 uL (1nM as final concentration) of 17-beta-estradiol (E2) in assay medium using a Flying Reagent Dispenser (FRD, Aurora Discovery, San Diego, CA). The plates were incubated at 37C and 5% CO2 for 16 hr. Then 1 uL of LiveBLAzer B/G FRET substrate was added using a Flying Reagent Dispenser, the plates were incubated at room temperature for 2 hours, and fluorescence intensity was measured by an Envision plate reader (PerkinElmer, Shelton, CT). For cell viability readout that measures cytotoxicity, 4 uL/well of CellTiter-Glo reagent was added into the assay plates using a FRD. After 30 min incubation at room temperature, the luminescence intensity in the plates was measured using a ViewLux (PerkinElmer) plate reader.
With CSc1nc(N=[N+]=[N-])nc(NC(C)C)n1 the “activity change, negative = cytotoxicity” value was 1.05%.
For O=C(CCCN1CCC(n2c(=O)[nH]c3ccccc32)CC1)c1ccc(F)cc1, the “activity change, negative = cytotoxicity” value was -9.76% [at 42.5 µM].
For COc1cc(OC)nc(Sc2cccc(Cl)c2C(=O)O)n1, the “activity change, negative = cytotoxicity” value was 2.3%.
In the case of CCc1cc2c(s1)-n1c(C)nnc1CN=C2c1ccccc1Cl, the “activity change, negative = cytotoxicity” value is reported as 4.93% [at 42.5 µM].
With CNNC the “activity change, negative = cytotoxicity” value was -0.0775%.
With N#CC(CCc1ccc(Cl)cc1)(Cn1cncn1)c1ccccc1 (stereo not given) the Potency was 48.6 µM (active).
For CCCSC(=O)N(CCC)CCC, the “activity change, negative = cytotoxicity” value was 13%.
With COc1cc(C[C@@H](C)N)c(OC)cc1C the “activity change, negative = cytotoxicity” value was -17.9%.
With CC(COc1ccc(Oc2ccccc2)cc1)Oc1ccccn1 (stereo not given) the “activity change, negative = cytotoxicity” value was 3.73%.
With CC(C=O)Cc1ccc2c(c1)OCO2 (stereo not given) the “activity change, negative = cytotoxicity” value was 3.89%.
In the case of c1coc(-c2nc3ccccc3[nH]2)c1, the “activity change, negative = cytotoxicity” value is reported as -2.22%.
For O=S(=O)(O)C(F)(F)C(F)(F)C(F)(F)C(F)(F)C(F)(F)C(F)(F)F, the “activity change, negative = cytotoxicity” value was -12.5%.
In the case of COc1ccc(C(=O)N2CCCC2=O)cc1, the “activity change, negative = cytotoxicity” value is reported as 3.54% [at 42.5 µM].
With [Cl][Sn]([Cl])([Cl])[Cl] the “activity change, negative = cytotoxicity” value was 4.15%.
For Cc1cnc[nH]1, the “activity change, negative = cytotoxicity” value was 1.57%.
In the case of [As]#[In], the “activity change, negative = cytotoxicity” value is reported as 5.82%.
With CC1=NNC(=O)N(/N=C/c2cccnc2)C1 the “activity change, negative = cytotoxicity” value was 9.76%.
For CC(C1CC1)C(O)(Cn1cncn1)c1ccc(Cl)cc1 (stereo not given), the “activity change, negative = cytotoxicity” value was -11.8%.
In the case of CCSC(=O)N(CC)C1CCCCC1, the “activity change, negative = cytotoxicity” value is reported as -0.764%.
In the case of CCCCCCBr, the “activity change, negative = cytotoxicity” value is reported as 2.03%.
With O=C1OC(CCN2CCCCC2)OC1(c1ccccc1)c1ccccc1 (stereo not given) the “activity change, negative = cytotoxicity” value was -1.24% [at 42.5 µM].
In the case of CCC(C)n1c(=O)[nH]c(C)c(Br)c1=O (stereo not given), the “activity change, negative = cytotoxicity” value is reported as 0.995%.
With Cc1cccc(C#N)c1 the “activity change, negative = cytotoxicity” value was 0.771%.
For CNC(=O)N(C)c1nc2ccccc2s1, the “activity change, negative = cytotoxicity” value was -15.2%.
In the case of C(CCOCC1CO1)COCC1CO1 (stereo not given), the “activity change, negative = cytotoxicity” value is reported as 6.02%.
For CCOP(=S)(OCC)SCSc1ccc(Cl)cc1, the “activity change, negative = cytotoxicity” value was 7.67%.
With Cc1coc2c1CCC(C)C2 (stereo not given) the “activity change, negative = cytotoxicity” value was -1.89%.
With CCN(Cc1ccc(Cl)nc1)/C(=C/[N+](=O)[O-])NC the “activity change, negative = cytotoxicity” value was 2.66% [at 42.5 µM].
In the case of C#C[C@]1(O)C=C[C@H]2[C@@H]3CCC4=CC(=O)CC[C@@H]4[C@H]3CC[C@@]21CC, the “activity change, negative = cytotoxicity” value is reported as -7.9% [at 42.5 µM].
For CN(N=O)C(N)=O, the “activity change, negative = cytotoxicity” value was -3.24%.
With N#CCBr the “activity change, negative = cytotoxicity” value was 0.629%.
With COC(=O)c1c(C(F)F)nc(C(F)(F)F)c(C2=NCCS2)c1CC(C)C the “activity change, negative = cytotoxicity” value was 7.68%.
For CC1CCCCC1NC(=O)Nc1ccccc1 (stereo not given), the “activity change, negative = cytotoxicity” value was -8.69%.
With CNC(=O)O/N=C(\C)SC the “activity change, negative = cytotoxicity” value was 2.34%.
With Nc1cc2c3c(c1)C(c1ccccc1)=N[C@@H](NC(=O)c1cccnc1)C(=O)N3CC2 the “activity change, negative = cytotoxicity” value was -12.9%.
For O=C1CN=C(c2ccccc2)c2cc([N+](=O)[O-])ccc2N1, the “activity change, negative = cytotoxicity” value was 6.9% [at 42.5 µM].
With CCCSP(=O)(OCC)Oc1ccc(Br)cc1Cl (stereo not given) the “activity change, negative = cytotoxicity” value was -2.17% [at 42.5 µM].
With Clc1ccccc1N1CCNCC1 the “activity change, negative = cytotoxicity” value was -0.168% [at 42.5 µM].
With CCC/C(=N\OCC)C1=C(O)CC(CC(C)SCC)CC1=O (stereo not given) the “activity change, negative = cytotoxicity” value was -16.4%.
With Cc1ncc2n1-c1ccc(Cl)cc1C(c1ccccc1F)=NC2 the “activity change, negative = cytotoxicity” value was 7.28% [at 42.5 µM].
